# Experimental data published in ChEMBL document CHEMBL4513139, “CO-ADD screening of University of Strathclyde (UK) compounds”.
# Entries with a potency or affinity are not part of this list.
# System: Escherichia coli
# Details: Concentration 32 ug.mL-1; ASSAY_TEST Inhibition of Bacterial Growth; detection method Absorption (OD600); MEDIA CAMHB; plate type 384well; NBS; CORNING #3640; time 18 hr
row,Compound,Inhibition [%]
1,Cn1cc(NC(=O)c2cc(NC(=O)CCC(=O)O)cn2C)cc1C(=O)NCCN1CCOCC1.O=C(O)C(F)(F)F,-3.43
2,COc1ccc(CC(=O)Nc2cc(C(=O)Nc3cc(C(=O)Nc4cn(CCCN(C)C)cn4)n(C)c3)n(C)c2)cc1.O=C(O)C(F)(F)F,-5.32
3,Cc1ncc(CNc2ccc(Cl)cc2)c(N)n1,2.07
4,COc1cccc(C(=O)Nc2cc(C(=O)Nc3cc(C(=O)Nc4cn(CCCN(C)C)cn4)n(C)c3)n(C)c2)c1.O=C(O)C(F)(F)F,-11.39
5,COc1cccc(C(=N)Nc2cc(C(=O)Nc3cc(C(=O)Nc4cc(C(=O)NCCCN(C)C)n(C)c4)n(C)c3)n(C)c2)c1.O=C(O)C(F)(F)F.O=C(O)C(F)(F)F,-2.32
6,Cn1cc(NC(=O)c2cc(NC(=O)c3sc(N)nc3C(F)(F)F)cn2C)cc1C(=O)NCCN1CCOCC1.O=C(O)C(F)(F)F,-24.64
7,Cc1ncc(Cn2cc(CCC(=O)O)nn2)c(N)n1.O=C(O)C(F)(F)F,-17.36
8,Cc1ncc(CNc2ccc(C(F)(F)F)cc2)c(N)n1,-11.04
9,COCCOC1CCN(C(=O)c2cc(NC(=O)c3cc(NC(=O)c4ccc(/C=C/c5ccc(OC)cc5)cc4)cn3C)cn2C)CC1.O=S(=O)(O)O,96.85
10,CC(C)c1sc(N)nc1C(=O)Nc1cc(C(=O)Nc2cc(C(=O)NCCN3CCOCC3)n(C)c2)n(C)c1.O=C(O)C(F)(F)F,-18.06
11,CC(C)c1sc(N)nc1C(=O)Nc1cc(C(=O)NCCN2CCOCC2)n(C)c1.O=C(O)C(F)(F)F,-3.07
12,Cn1cc(NC(=O)c2cc(NC(=O)c3ccc(/C=C/c4cccc(F)c4)cc3)cn2C)cc1C(=O)NCCN1CCOCC1.O=C(O)C(F)(F)F,-7.74
13,Cc1ncc(Cn2cc(CCCO)nn2)c(N)n1,-17.2
14,CCOC(=O)c1cc(NC(=O)c2cc(NC(=O)c3nc(N)sc3CCC(C)C)cn2C)cn1C,-10.89
15,Cn1cc(NC(=O)c2cc(NC(=O)c3sc(N)nc3C(F)(F)F)cn2C)cc1C(=O)NCCC(=N)N.O=C(O)C(F)(F)F,-25.01
16,CC(C)CCc1sc(NC(=O)c2cc(NC(=O)c3cc(NC(=O)c4ccc(C(=O)O)cc4)cn3C)cn2C)nc1C(=O)NCCCN(C)C.O=C(O)C(F)(F)F,-17.53
17,Cc1ccc(S(=O)(=O)NCCc2cn(Cc3cnc(C)nc3N)nn2)cc1,-13.92
18,Cn1cc(NC(=O)c2cc(NC(=O)c3cc(NC(=O)c4ccc(Cl)cc4Cl)cn3C)cn2C)cc1C(=O)NCCN1CCOCC1.O=C(O)C(F)(F)F,-8.53
19,Cc1ncc(Cn2cc(CCCN)nn2)c(N)n1.Cl,-28.01
20,CN(C)CCCNC(=O)c1cc(NC(=O)c2cc(NC(=O)c3cc4ccccc4cn3)cn2C)cn1C.O=C(O)C(F)(F)F,-10.84
21,Cc1ncc(CO)c(N)n1,-19.21
22,COc1cccc(C(=N)Nc2cc(C(=O)Nc3cc(C(=O)Nc4cn(CCCN(C)C)cn4)n(C)c3)n(C)c2)c1.O=C(O)C(F)(F)F.O=C(O)C(F)(F)F,-11.88
23,COc1cccc(/C=C/c2ccc(C(=O)Nc3cc(C(=O)Nc4cc(C(=O)NCCN(C)C)n(C)c4)n(C)c3)cc2)c1.O=C(O)C(F)(F)F,88.16
24,CC(C)CCc1sc(N)nc1C(=O)Nc1cc(C(=O)Nc2cc(C(=O)NCCN3CCOCC3)n(C)c2)n(C)c1.O=C(O)C(F)(F)F,-8.65
25,Cc1ncc(Cn2cc(CCO)nn2)c(N)n1,-15.62
26,COC(=O)CCC(=O)Nc1cc(C(=O)Nc2cc(C(=O)NCCN3CCOCC3)n(C)c2)n(C)c1.O=C(O)C(F)(F)F,-5.38
27,CC(=O)Nc1cc(C(=O)Nc2cc(C(=O)Nc3cc(C(=O)NCCCN(C)C)n(CCC(C)C)c3)n(C)c2)n(C)c1.O=C(O)C(F)(F)F,-19.43
28,COc1cccc(C(=N)Nc2cc(C(=O)Nc3cc(C(=O)Nc4cc(C(=O)NCCCN5CCOCC5)n(C)c4)n(C)c3)n(C)c2)c1.O=C(O)C(F)(F)F.O=C(O)C(F)(F)F,-6.36
29,CC(=N)Nc1cc(C(=O)Nc2cc(C(=O)Nc3cc(C(=O)NCCN4CCOCC4)n(C)c3)n(C)c2)n(C)c1.O=C(O)C(F)(F)F.O=C(O)C(F)(F)F,-8.61
